The results in this text go back to PubChem BioAssay (NCI).

Among the test systems are NCI-H23 lung; NCI-H226 lung; NCI-H322M lung; HOP-62 NSCLC; NCI-H460 lung; HOP-92 NSCLC; NCI-H522 lung; A549/ATCC NSCLC; 786-0 renal; COLO 205 colon.
Test in all cases: NCI-60 one-dose screen, 48 h (100 = growth as untreated, 0 = no growth, -100 = all killed)
What all share (details): 10 µM

This is part of a sample that, as a whole, favours compounds with a hit. Of some 83,000 tested, about 20% had one in any assay.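 Cells were grown in 96-well plates and exposed to the test compound at a single concentration for 48 hours; results are reported as percent growth, with values below 10 considered active.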 A number with no mark means an inactive call. The source made the active and inactive calls.

Turning to `CC(=O)NS(=O)(=O)c1ccc(NC(=O)CSC2=NC(c3ccccc3)C(C(C)=O)=C(C)N2)cc1` (stereo not given), the growth is 97.5% with NCI-H23 lung; 109% with NCI-H226 lung; 105% in the assay with NCI-H322M lung; 103% with HOP-62 NSCLC; 121% with NCI-H460 lung; 134% in the assay on HOP-92 NSCLC. In addition, the growth with NCI-H522 lung was 98.4%; in the assay on A549/ATCC NSCLC, 98.1%; in the assay with 786-0 renal, 103%; with COLO 205 colon, 126%.
In the case of `CCOC(=O)N/C(=C1/OCCN1C)[P+](c1ccccc1)(c1ccccc1)c1ccccc1`, the growth in the assay on NCI-H23 lung was 85.8%; in the assay with NCI-H226 lung, 93.1%; with NCI-H322M lung, 89.9%; with HOP-62 NSCLC, 97.6%; in the assay with NCI-H460 lung it was 86.7%; with HOP-92 NSCLC it was 59.1%. In addition, the growth with NCI-H522 lung is 54.2%; with A549/ATCC NSCLC, 89%; in the assay with 786-0 renal, 101%; in the assay on COLO 205 colon it was 41.3%.
With `O=C(Nc1cccc(C(F)(F)F)c1)c1cncc(C#Cc2cnc3cccnn23)c1`, the growth in the assay on NCI-H23 lung is 12.7%; in the assay on NCI-H226 lung, 27.1%; in the assay on NCI-H322M lung, 71.6%; with HOP-62 NSCLC it was 33.7%; in the assay with NCI-H460 lung it was 70.7%; in the assay with HOP-92 NSCLC, 7.14% (active). The growth in the assay with NCI-H522 lung is 54.9%; in the assay with A549/ATCC NSCLC, 63%; in the assay on 786-0 renal, 40.1%; with COLO 205 colon, 82.3%.
Consider `N#Cc1ccc(-c2nn(-c3ccc(C(=O)O)cc3)cc2CNc2cc(Cl)cc(C(F)(F)F)c2)cc1`, for which the growth is -12.8% (active) in the assay on NCI-H23 lung; 4.02% (active) in the assay on NCI-H226 lung; 36.4% in the assay with NCI-H322M lung; 6.03% (active) with HOP-62 NSCLC; 6.19% (active) in the assay with NCI-H460 lung; -26.6% (active) with HOP-92 NSCLC. In addition, the growth is 19.5% with NCI-H522 lung, 29.7% in the assay on A549/ATCC NSCLC, 11.5% in the assay with 786-0 renal and 55.7% in the assay on COLO 205 colon.
In the case of `CN1C(=O)/C(=C/c2ccc3ncsc3c2)NC1=NC12CC3CC(CC(O)(C3)C1)C2`, the growth with NCI-H23 lung is -21.1% (active); in the assay on NCI-H226 lung, -1.04% (active); with NCI-H322M lung, 9.71% (active); in the assay on HOP-62 NSCLC, 16.7%; in the assay with NCI-H460 lung, 9.92% (active); with HOP-92 NSCLC it was 22.1%. The growth in the assay with NCI-H522 lung was -46.8% (active); in the assay on A549/ATCC NSCLC, 16.7%; in the assay on 786-0 renal, 11.1%; in the assay on COLO 205 colon, -37.9% (active).
In the case of `O=C(N/N=C/c1ccc(B(O)O)o1)c1[nH]c2ccc(Br)cc2c1-c1ccccc1`, the growth with NCI-H23 lung was 24%; in the assay with NCI-H226 lung, 38.2%; with NCI-H322M lung, 61.2%; in the assay with HOP-62 NSCLC it was 44.3%; with NCI-H460 lung, 11%; with HOP-92 NSCLC, 58.9%. Moreover, the growth in the assay with NCI-H522 lung was -51% (active); with A549/ATCC NSCLC, 31.1%; with 786-0 renal it was 41.6%; with COLO 205 colon it was -43.2% (active).
For `Cc1ccc(/C(CSc2nnc(-c3c[nH]c4ccccc34)n2-c2ccccc2)=N/O)cc1`, the growth with NCI-H23 lung is 53.3%; in the assay with NCI-H226 lung, -41.1% (active); with NCI-H322M lung it was -42.4% (active); with HOP-62 NSCLC, -56.6% (active); with NCI-H460 lung, 1.99% (active); with HOP-92 NSCLC, -5.5% (active). Moreover, the growth with NCI-H522 lung was 23.8%; in the assay with A549/ATCC NSCLC it was 18.4%; in the assay on 786-0 renal it was 2.17% (active); in the assay with COLO 205 colon, 12.4%.
With `O=c1[nH]n(C(=S)N/N=C/c2ccc(F)cc2)c(=O)c2ccccc12`, the growth was 75.3% with NCI-H23 lung; 71.9% with NCI-H226 lung; 83.9% in the assay on NCI-H322M lung; 80.3% with HOP-62 NSCLC; 55.9% in the assay on NCI-H460 lung; 77% in the assay with HOP-92 NSCLC. The growth with NCI-H522 lung is 70%; in the assay on A549/ATCC NSCLC, 82.4%; with 786-0 renal, 76.5%; with COLO 205 colon, 105%.
`Cc1ccc(F)cc1N/C=c1\s/c(=C(\C#N)C(=O)Nc2ccccc2)n(-c2ccccc2)c1=O`: the growth with NCI-H23 lung is 58%; in the assay with NCI-H226 lung it was 20.3%; with NCI-H322M lung, 81.8%; in the assay on HOP-62 NSCLC, 51.8%; in the assay on NCI-H460 lung it was 71.7%; in the assay with HOP-92 NSCLC, 27.6%. Also, the growth is 74.7% in the assay on NCI-H522 lung, 37.7% in the assay on A549/ATCC NSCLC, 34.6% with 786-0 renal and 99% with COLO 205 colon.
On to `Cc1ccc(C(=O)NNC(=O)CSc2nc3ccccc3c(=O)[nH]2)cc1`, for which the growth in the assay with NCI-H23 lung was 98.5%; in the assay with NCI-H226 lung, 92.4%; in the assay on NCI-H322M lung, 99.2%; in the assay on HOP-62 NSCLC, 98.8%; with NCI-H460 lung, 108%; in the assay on HOP-92 NSCLC, 90.6%. Further, the growth with NCI-H522 lung is 106%; with A549/ATCC NSCLC it was 111%; with 786-0 renal, 95.2%; with COLO 205 colon it was 97.8%.
Take `N#Cc1ccc(NC(=O)CSc2ccc(-c3ccc(Br)cc3)nn2)cc1`: the growth with NCI-H23 lung was 51.3%; in the assay on NCI-H226 lung, 44.8%; with NCI-H322M lung, 76.6%; in the assay with HOP-62 NSCLC, 88.6%; with NCI-H460 lung, 64.6%; in the assay on HOP-92 NSCLC, 70.2%. The growth with NCI-H522 lung is 52%; in the assay on A549/ATCC NSCLC it was 64.7%; with 786-0 renal it was 80.2%; with COLO 205 colon, 112%.
For the compound `COc1ccc(Nc2nc(N)n(Cc3cccc(Br)c3)n2)cc1`, the growth in the assay with NCI-H23 lung was 0.552% (active); with NCI-H226 lung, 10%; in the assay on NCI-H322M lung it was 27.7%; with HOP-62 NSCLC, 35.1%; in the assay on NCI-H460 lung, -17.6% (active); with HOP-92 NSCLC, -36.9% (active). The growth in the assay with NCI-H522 lung is -20.9% (active); in the assay on A549/ATCC NSCLC, 19.6%; with 786-0 renal it was -9.25% (active); in the assay with COLO 205 colon, -46.6% (active).
Consider `O=C(CS(=O)(=O)c1oc(-c2ccc(Cl)cc2)nc1S(=O)(=O)c1ccc(Cl)cc1)N1CCOCC1`, for which the growth was 48.9% in the assay on NCI-H23 lung; 78.2% in the assay with NCI-H226 lung; 93.5% in the assay on NCI-H322M lung; 84.3% with HOP-62 NSCLC; 107% with NCI-H460 lung; -25.5% (active) in the assay with HOP-92 NSCLC. The growth is -14.8% (active) with NCI-H522 lung, 83.7% in the assay on A549/ATCC NSCLC, 40.3% with 786-0 renal and 10.5% with COLO 205 colon.
